Assay results from PubChem BioAssay AID686978 (National Center for Advancing Translational Sciences (NCATS), 2013).
Several values for one entry are separate records, joined by “and”; a condition that tells them apart may be missing. Equal entries are not always repeated. Out of some 420,000 compounds screened, about 64,000 (15%) were called active. Another 27% or so got no clear call; they are omitted. Calls come from the whole dose curve; as a rule, active = well fitted inhibition curve with a large enough effect; inconclusive = small, poorly fitted or top-dose-only effect; inactive = flat fitted curve, though single readings scatter. Only a sample is shown. Entries that show only a call come without a potency.

assay: qHTS for Inhibitors of human tyrosyl-DNA phosphodiesterase 1 (TDP1): qHTS in cells in absence of CPT; details: DT40 Tdp1-/- hTDP1 cells, no CPT, ATP luminescence, 48 h; activity change, negative = growth inhibition: at 46.2 µM (top of the series); note: nearly all actives have a fitted effect of over 55% in size
Summary of the method: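 Readout: luminescence from CellTiter-Glo after 30 min in the dark at RT. Cells: DT40 Tdp1-/- with stable hTDP1, 400/well. Exposure: compounds alone, ≥48 hr, 37 °C.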
Potency is the fitted concentration of half-maximal effect.

Row | SMILES | Potency
1 | O=[N+]([O-])c1cc(-c2nc(-c3ccccc3)no2)ccc1NCc1ccco1 | inactive
2 | O=C(COc1ccccc1O)NC1CCCC1 | inactive
3 | CCOC(=O)c1sc(N)c(C#N)c1COC(=O)C1=COCCO1 | inactive
4 | Cc1ccc2nc(CNC(=O)c3ccccc3)[nH]c2c1 | inactive
5 | CCCCCn1nnnc1-c1nc2cc3ccccc3cc2[nH]c1=O | 2.59 µM (active)
6 | CCCN(CCC)CCNC(=O)Cn1cnc2sc(C)c(S(=O)(=O)N3CCC(C)CC3)c2c1=O | inactive
7 | Cc1ccc(S(=O)(=O)N(CC(=O)NCCSC2CCCCC2)c2ccccc2F)cc1 | 18.4 µM (active)
8 | COc1ccc(C(=O)NC(Cc2ccc(OC(=O)c3ccc(OC)cc3)cc2)C(=O)O)cc1 (centres undefined) | inactive
9 | CC(NS(=O)(=O)c1ccc(OCC(=O)N2CCCC2)cc1)c1ccccc1 (centres undefined) | inactive
10 | COc1ccc(C(=O)Nc2ccc(C3(C#N)CCCC3)cc2)cc1OC | 23.1 µM (active)
11 | CN(Cc1ccc(CNC[C@H]2O[C@@H](n3cnc4c(N)ncnc43)[C@H](O)[C@@H]2O)o1)S(C)(=O)=O | inactive
12 | CSc1ccc(CN(C)CC(=O)NCc2ccc(F)cc2)cc1 | inactive
13 | Cc1nc(SCC(=O)N2CCc3ccccc3C2)c2c(C)c(C)sc2n1 | 16.4 µM (active)
14 | CSc1ccc(CNC(=O)C2(C)CCCN2C)cc1 (centres undefined) | inactive
15 | CCC(=O)c1c[nH]c(C(=O)NCC2CCCO2)c1 (centres undefined) | inactive
16 | CCOc1ccc(N2CC(C(=O)NCCN3C(=O)S/C(=C\c4cccnc4)C3=O)CC2=O)cc1 (centres undefined) | inactive
17 | CCN1CCN(C(=O)N[C@@H](C(=O)N[C@@H]2C(=O)N3C(C(=O)O)=C(CSc4nnnn4C)CS[C@H]23)c2ccc(O)cc2)C(=O)C1=O | inactive
18 | CCC1(C2CCN(C(=O)c3cccc(F)c3F)CC2)NC(=O)N(CCc2scnc2C)C1=O (centres undefined) | inactive
19 | Cc1nc2ccccn2c(=O)c1NC(=O)c1cccs1 | inactive
20 | COc1ccc(C2NC(=O)c3ccccc3N2)cc1 (centres undefined) | inactive
21 | COc1cccc(CNS(=O)(=O)c2ccc3c(c2)CC(C)N3C(=O)C2CCC2)c1 (centres undefined) | 16.4 µM (active) and 7.31 µM (active)
22 | CCCC12CN3CC(CCC)(CN(C1)C3c1c[nH]c3ccc(OC)cc13)C2=O (centres undefined) | 10.3 µM (active)
23 | C=CCN1CCN(C(=O)CCCc2ccccc2)CC1 | inactive
24 | CCOc1ccc(N(CC(=O)NCCc2ccc(OC)cc2)S(C)(=O)=O)cc1 | inactive
25 | COCCNC(=O)CCCN1C(=O)c2ccccc2Sc2ncccc21 | inactive

Row | SMILES | Potency
26 | CCS(=O)(=O)n1nc(-c2ccccc2)nc1SCc1ccccc1 | inactive
27 | COc1ccc(OC)c(CNC(=O)C2CCCN(c3nc4ccccc4o3)C2)c1 (centres undefined) | inactive
28 | Cc1ccc(C(C)C)cc1OCCN1CCCC1 | inactive
29 | O=C(Nc1ccc(Cl)cn1)c1ccc2c(c1)OCCO2 | 18.4 µM (active)
30 | COc1ncc2nc(-c3ccc(Cl)cc3)c(=O)n(C)c2n1 | inactive
31 | CS(=O)(=O)N(C(=O)NC(=O)NC1CCS(=O)(=O)C1)C1CCCCC1 (centres undefined) | inactive
32 | CCCC(=O)Nc1cc(OCC)c(NC(=O)NC2CCCCC2)cc1OCC | inactive
33 | O=c1c2ccccc2nc2n1C(CSCc1ccccc1)CS2 (centres undefined) | 6.51 µM (active)
34 | CCO[C@H]1OC(C(=O)O)=C[C@@H](C2CCCCC2)[C@@H]1CCCO | inactive
35 | Cc1ccc(F)c(NC(=O)CCOc2ccccc2C)c1 | inactive
36 | COc1ccc(-c2nnc(NC(=O)CS(=O)(=O)c3ccc(Cl)cc3)o2)c(OC)c1 | inactive
37 | Cc1ccc(OCC(=O)Nc2ccc(N3CCN(C(=O)c4ccco4)CC3)cc2)c(C)c1 | 8.2 µM (active)
38 | CCc1cnc2c(c1SCC(=O)N1CCC(C)CC1)c(=O)n(C)c(=O)n2C | 20.6 µM (active)
39 | CCOC(=O)c1c(NC(=O)CSc2cn(CCNC(=O)c3cccc(C(F)(F)F)c3)c3ccccc23)sc2c1CCC2 | inactive
40 | CCCc1nc2oc3c(=O)[nH]cnc3c2c2c1COC(C)(C)C2 | inactive
41 | CCn1c(SCC(=O)N(C)C2CCS(=O)(=O)C2)nnc1-c1cccs1 (centres undefined) | inactive
42 | C[C@H]1CN([C@@H](C)CO)C(=O)CCCn2nncc2CO[C@@H]1CN(C)S(=O)(=O)c1cccc(C#N)c1 | inactive
43 | O=C1CCC(C(=O)Nc2ccc(OC(F)F)cc2)N1 (centres undefined) | inactive
44 | C/C(CC(=O)NC(C)(C)C)=N\NC(=O)c1ccco1 | inactive
45 | O=C(Nc1ccccc1N1CCCCC1)c1cccc(F)c1 | inactive
46 | COc1ccc(-n2ncc3c2CC(C)(C)CC3NC(=O)CCc2c(C)nn(C)c2C)cc1 (centres undefined) | inactive
47 | O=[N+]([O-])c1cc(S(=O)(=O)Nc2cccc(Cl)c2)ccc1N=Nc1c(O)[nH]c2ccccc12 | 25.9 µM (active)
48 | CCOC(=O)c1c(C)[nH]c(C)c1S(=O)(=O)N1CCCC(C(=O)NCc2ccccc2Cl)C1 (centres undefined) | inactive
49 | CCOC(=O)C1CCN(C(=O)Cc2c(C(=O)O)[nH]c3ccccc23)CC1 | inactive
50 | CC(=O)c1sc2nc(SCC(=O)N3CCCCC3)[nH]c(=O)c2c1C | inactive

Row | SMILES | Potency
51 | CCc1ccc(C(=O)OCC(=O)NCC(F)(F)F)cc1 | inactive
52 | COc1ccccc1CCn1c(=O)c(-c2cn(C)c3ccccc23)nc2cncnc21 | inactive
53 | Cc1ccc(C(=O)Nc2ccc(OCc3cc(=O)n4c(C)csc4n3)cc2)cc1 | inactive
54 | O=C(Nc1cccc2ccccc12)N1CCN(Cc2ccc3c(c2)OCO3)CC1 | inactive
55 | Cn1nnc2cc(C(=O)NCCC3=CCCCC3)ccc21 | inactive
56 | CCOC(=O)CN1C(=O)C(=O)c2cc(C)ccc21 | 14.6 µM (active)
57 | N#Cc1nc(/C=C/c2ccc(F)cc2)oc1NCc1ccc(F)cc1 | inactive
58 | COc1ccc(C2/C(=C(/O)c3ccc4c(c3)CC(C)O4)C(=O)C(=O)N2Cc2ccncc2)cc1 (centres undefined) | inactive
59 | Cc1cccc(OCCC(=O)Nc2ccccc2C(N)=O)c1 | 11.6 µM (active)
60 | COc1ccccc1NC(=O)N1CCCC1C(=O)NCc1cccs1 (centres undefined) | inactive
61 | C#CCOCCOCCOCCNc1nc(N2CCN(C(=O)[C@H](CCCCN)n3cc(CCC(=O)O)nn3)CC2)nc(N2CCN(C(=O)[C@H](CCCCN)n3cc(CC(C)O)nn3)CC2)n1 (some centres undefined) | inactive
62 | CCSc1nc(C)nc2c1oc1ccccc12 | inactive
63 | Cc1cccnc1NC(=O)Cn1c(=O)oc2ccccc21 | inactive
64 | COc1cccc(OC)c1CN(C)C(=O)c1cnccc1C(F)(F)F | inactive
65 | COc1ccccc1NC(=O)/C=C/C(N)=O | 2.91 µM (active)
66 | Cc1ccc(C)c(-n2ccnc2SCC(N)=O)c1 | inactive
67 | C=C1CCN([C@H](C(=O)NCc2cc(OC)c(OC)c(OC)c2)C(C)C)S(=O)(=O)c2ccccc21 | inactive
68 | CSCC(NS(=O)(=O)c1ccc(C)cc1)C(=O)O (centres undefined) | inactive
69 | FC(F)(F)c1ccccc1-c1nc(-n2ccnc2)c2ccccc2n1 | inactive
70 | CCOC(=O)Cc1csc(SCC(=O)Nc2ccc(C)cc2F)n1 | 14.6 µM (active)
71 | Cc1cc(=O)n2nc(N3CCCC(C(=O)NCc4ccc(Cl)cc4)C3)sc2n1 (centres undefined) | inactive
72 | CC1CC(C)CN(S(=O)(=O)c2ccc(C(=O)NN3CCOCC3)cc2)C1 (centres undefined) | inactive
73 | CCC(Oc1ccccc1)C(=O)OCC(=O)Nc1c(C)nn(-c2ccccc2)c1C (centres undefined) | inactive
74 | Cc1ccc(NC(=O)Cc2ccc(NC(=O)N3CCCCc4ccccc43)cc2)cc1 | 23.1 µM (active)
